From PubChem BioAssay (NCI)
“And” between values parts separate entries of the source, which are not always exact repeats. Identical values can stand only once. About 83,000 compounds went through this panel and 20% of them were active in at least one assay; those are over-represented in the sample as a whole.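 Assay: single dose, 48 h. Readout: percent growth (0 = no net growth; negative = cell death). Active: <10.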 Unmarked numbers belong to inactive results. The source made the active and inactive calls.

Tested on: MDA-MB-468 breast
Assay: NCI-60 one-dose screen, 48 h (100 = growth as untreated, 0 = no growth, -100 = all killed)
Conditions: 10 µM unless noted

In order of rising growth:
1. CCCCNC(=O)NS(=O)(=O)c1ccc(N2N=C(c3cc(C)ccc3C)CC2c2cc(OC)c(OC)c(OC)c2)cc1 (stereo not drawn)  24.4%
2. CC(=O)Nc1cc(N2CCOCC2)c2nc(NC(=O)c3[nH]c(C)c(Cl)c3Cl)sc2c1  47.7%
3. Brc1ccc(/C=C(/C2=NCCN2)n2ccc3ccccc32)cc1  50.8%
4. Nc1c(C(=O)Nc2cccc([N+](=O)[O-])c2)sc2nc3c(cc12)C(O)CCC3 (stereo not drawn)  53.5%
5. CCC12CCC3c4ccc(O)cc4CCC3C1CC(O)C2O (stereo not drawn)  58.4%
6. COc1ccc(CC(C)=C(c2ccc(OCCN(C)C)cc2)c2ccc(OCCN(C)C)cc2)cc1  68.3%
7. O=C1C(SCc2ccccc2)=C(Cl)CN1c1ccccc1  79.7%
8. COC(=O)c1nc(=S)[nH]c(C(=O)OC)c1C(=O)c1ccc(OC)cc1  94.7%
9. N#CC1=C(/N=C/c2ccccc2)Oc2c(ccc3ccccc23)C1c1ccc([N+](=O)[O-])cc1 (stereo not drawn)  102%
10. COc1cc(-c2ccc(N=Nc3ccc4c(S(=O)(=O)O)ccc(N)c4c3O)c(OC)c2)ccc1N=Nc1ccc2c(S(=O)(=O)O)ccc(N)c2c1O  120%

For COc1cc(N=Nc2ccc(O)c3ncccc23)c2ncccc2c1, the growth was -36.5% (active).
In the case of Nn1c(=O)n(-c2cccc(C(F)(F)F)c2)c(=O)c2cc(-c3ccc(F)cc3F)ccc21, the growth is reported as -5.36% (active).
In the case of CC(=O)Nc1cccc2cc(O)ccc12, the growth is reported as 112% and 101% and 110%.
